Data from PubChem BioAssay (NCI).
This is part of a sample that, as a whole, favours compounds with a hit. Of some 83,000 tested, about 20% had one in any assay.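 Note: values are percent growth. 100 is the growth of untreated cells, values between 100 and 0 indicate rising inhibition; between -100 and 0 indicates cell death.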 A number with no mark means an inactive call. The source made the active and inactive calls.

These compounds were tested on SK-OV-3 ovarian (assay: NCI-60 one-dose screen, 48 h (100 = growth as untreated, 0 = no growth, -100 = all killed)). Details: 10 µM unless noted.
Procedure: Growth inhibition of the SK-OV-3 human tumor cell line is measured as a screen for anti-cancer activity. Cells are grown in 96 well plates and exposed to the test compound for 48 hours. Compounds are tested at a single concentration, which is 10^-5 M for most compounds. The reported endpoint is percent growth (GI% or GIPRCNT), where numbers from 0 - 100% represent growth inhibition, and numbers from -100% - 0 represent cell death. For example, a value of 40 represents 60% growth inhibition. A value of 0 means no net growth occurred over the course of the experiment. A value of -40 indicates 40% of cells at the beginning of the experiment died by the end of the experiment. A value of -100 means all cells are dead at the end of the experiment.
NCI-60 Human Tumor Cell Lines Screen was performed using the standard one-dose NCI protocol, which is described in more detail at https://dtp.cancer.gov/discovery_development/nci-60/default.htm.
Compounds with GIPRCNT values below 10 were considered active. Activity score was based on GIPRCNT using the following formula: […]
Score is 0 for GIPRCNT values of 100 or above, 50 for GIPRCNT values of 0, and 100 for GIPRCNT values of -100.

Structure (SMILES) | growth
CCN(CC)c1ccc(CNc2ccnc3ccccc23)cc1 | 61.4%
Cc1ccc(S(=O)(=O)/C(=C\c2ccc(Cl)cc2)C(=O)c2ccccc2)cc1 | 96.9%
O=c1ccn(C2CC(O)C(O)C(CO)O2)c(=O)[nH]1 (stereo not given) | 114%
Cc1ccc2nc(-c3cc4c([nH]c5ccccc54)c(-c4ccc(F)c(F)c4)n3)[nH]c2c1 | 109%
COc1ccc(C(=O)N2NC(=O)/C(=C/c3ccc(Br)cc3)N=C2c2ccccc2)cc1 | 85.3%
O=C(Nc1ccc2c(c1)OCCO2)C(=O)c1c[nH]c2ccccc12 | 12.8%
O=c1ccn(-c2ncnc3nc[nH]c23)cc1 | 84.8%
CCOC(=O)c1ccc(NC(=O)N2CC(C)OC(C)C2)cc1 (stereo not given) | 99.5%
COc1ccc(N2CCN(Cc3cc(C(=O)/C=C/c4c[nH]c5ccccc45)ccc3O)CC2)cc1 | 93.5%
COC1=C(OC)C(=O)C(CCCCCCCCCC[P+](c2ccccc2)(c2ccccc2)c2ccccc2)=C(C)C1=O | -40% (active)
CC(NNC(C)c1ccccc1)c1ccccc1 (stereo not given) | 110%
CCOC(=O)NNC(=S)Nc1ccccc1 | 111%
CC1(C)C(=O)/C(=C\c2ccc(C(F)(F)F)cc2)C[C@]2(C)[C@H]3CC[C@@H]4[C@H]5[C@H](C(=O)/C=C/c6ccc(C(F)(F)F)cc6)CC[C@]5(CO)CC[C@@]4(C)[C@]3(C)CC[C@@H]12 | 110%
Cc1ccc(S(=O)(=O)NC(=O)n2cc(-c3ccncc3)c(-c3ccc(Cl)c(O)c3)n2)cc1 | 101%
CSc1nc2c(c(=O)[nH]1)C(c1ccc(C)cc1)C=C(C(=O)O)N2 (stereo not given) | 115%
COc1cc(C2NN=C3c4ccccc4CCC32)cc(OC)c1OC (stereo not given) | 69%
CC(C)(C)n1cc(-c2ccnc(NCCNS(=O)(=O)c3ccc(C(F)(F)F)cc3)c2)c(-c2cccc(O)c2)n1 | 86.3%
COc1cccc(-c2cc3c(O)cc(C#N)cc3[nH]2)c1 | 108%
O=C1C2(c3ccccc3)C(c3ccccc3)=C(c3ccccc3)C1(c1ccccc1)C1CC=CC12 (stereo not given) | 96.3%
CCN1CCN(c2nc(NNC(=O)c3ccccc3)nc(N3CCN(C(c4ccccc4)c4ccccc4)CC3)n2)CC1 | 89.7%

Structure (SMILES) | growth
CCCCN(CCCC)C(=N)c1ccnc2ccccc12 | 112%
COc1ccc(/C=C\c2cc(OC)c(OC)c(OC)c2)cc1OC(=O)c1cccc(Cn2cc(CCOC(=O)c3cccc(Cn4nnc5c4C(=O)c4ccccc4C5=O)c3)nn2)c1 | 41.7%
CCCCCCCCCCCCNC(=O)[C@H]1CSC(c2ccsc2)N1 (stereo not given in full) | -93.8% (active)
COc1ccc(NC(=O)c2c(Nc3ccc(OC)cc3OC)n[nH]c2N)c(OC)c1 | 92%
CCC(=O)Oc1ccc(/C(=C(/C)Cc2cccc(OC)c2)c2ccc(OCCN(C)C)cc2)cc1 | 114%
N[C@H]1CN(C(=O)c2cc3cc(Br)c(F)c(F)c3[nH]2)C[C@@H]1O | 100%
O=C1/C(=C/c2ccccc2)CN(C(=O)CCN2CCC(=NO)CC2)C/C1=C\c1ccccc1 | 77.5%
COc1ccc(-c2nc(/C=N/Nc3cc(C)nc4ccc(Cl)cc34)c(C)o2)cc1 | 92.5%
C=C1CCC2C(C)(CO)C(O)CCC2(C)C1C/C=C1/C(=O)OCC1Oc1ccccc1C (stereo not given) | 122%
CN(C)CCCC(C#N)c1ccccc1 (stereo not given) | 107%
CCN(CC)CCC(CNc1ccnc2cc(Cl)ccc12)c1ccccc1 (stereo not given) | 85.6%
COc1cc(-c2nc(-c3nc4ccc(Cl)cc4[nH]3)cc3c2[nH]c2ccccc23)cc(OC)c1OC | 103%
COc1ccc(/C=N\NC(=O)CN2CCN(c3cc4c(cc3F)c(=O)c(C(=O)N/N=C/c3ccc(OC)c(OC)c3)cn4C3CC3)CC2)cc1OC | 17.1%
COc1ccc2[nH]c(C(=O)OCc3ccc4c(Cl)cc(Cl)c(O)c4n3)cc2c1 | 68.8%
COc1ccc(C(=O)N2NC(=O)/C(=C/c3cn(-c4ccccc4)nc3-c3ccccc3)N=C2c2ccccc2)cc1 | 107%
C=COC(=O)CCCCCCCCC | 111%
COc1ccc(C(=O)N2NC(=O)/C(=C/c3ccccc3F)N=C2c2ccccc2)cc1 | 112%
COc1ccc(/C=C2\CN(Cc3cn(CCNc4ccnc5cc(Cl)ccc45)nn3)C/C(=C\c3ccc(OC)c(OC)c3)C2=O)cc1OC | 4.28% (active)
COc1ccc(-c2cc(-c3ccccc3)nc(SCCCC(=O)NO)n2)cc1OC | -0.339% (active)
COc1ccc(-c2c(N)n[nH]c2-c2cc3c(c(OC)c2OC)OCO3)cc1 | 106%
